Assay outcomes deposited in PubChem by The Scripps Research Institute Molecular Screening Center.
ABHD5-PLIN5 inh: blocks binding of human ABHD5 to perilipin-5; Q00G26+Q8WTS1; Split G. princeps luciferase complementation, luminescence, 4 h; inhibition, % at 4 µM; 360,000 compounds, 0.78% hits; AID 602281;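 active means inhibition above the mean inhibition across every tested compound plus 3 SD, cut at about 22% in these data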
TLR9-MyD88 inh: blocks human TLR9 binding to MyD88. Q9NR96+Q99836. CHO BLA complementation TLR9-MyD88, CCF4 FRET ratio. inhibition, % at 4.98 µM. 340,000 compounds, 0.21% hits;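 active means inhibition above the mean over all tested compounds plus 3 SD, cut at about 21% in these data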
NOD2-RIPK2 inh: inhibitors of human NOD2-RIPK2 interaction; inhibition, % at 4.98 µM; O43353; CHO BLA complementation NOD2-RIPK2, CCF4 ratio; 360,000 compounds, 0.38% hits; in the data active means inhibition above about 21%
Target sequence (O43353 whole entry, looked up): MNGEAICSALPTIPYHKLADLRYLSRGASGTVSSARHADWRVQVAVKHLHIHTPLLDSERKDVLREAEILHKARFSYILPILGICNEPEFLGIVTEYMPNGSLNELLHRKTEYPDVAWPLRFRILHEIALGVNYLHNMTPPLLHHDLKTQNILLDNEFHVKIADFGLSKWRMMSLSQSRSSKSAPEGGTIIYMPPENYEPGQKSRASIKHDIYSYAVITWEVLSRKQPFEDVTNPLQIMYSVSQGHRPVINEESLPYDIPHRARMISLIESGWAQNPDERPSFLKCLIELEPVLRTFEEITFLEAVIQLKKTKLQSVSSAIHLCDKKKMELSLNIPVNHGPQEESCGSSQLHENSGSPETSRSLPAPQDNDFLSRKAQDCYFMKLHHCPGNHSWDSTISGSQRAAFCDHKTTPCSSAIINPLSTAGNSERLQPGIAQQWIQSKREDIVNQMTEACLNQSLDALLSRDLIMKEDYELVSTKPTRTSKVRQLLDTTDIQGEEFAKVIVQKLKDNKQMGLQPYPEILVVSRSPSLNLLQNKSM
TLR4 MyD88 comp: TLR4-MyD88 interaction inhibition in cells. O00206+Q99836. HeLa CL3-4 TLR4/MyD88 BLA complementation, FRET ratio. inhibition, % at 8.4 µM. 200,000 compounds, 0.18% hits. AID 861; in the data active means inhibition above about 25%
ABHD5-PLIN5 conf: confirmation of human ABHD5-PLIN5 interaction inhibitors | shares compounds with ABHD5-PLIN5 inh | biochemical ABHD5-PLIN5 interaction, luminescence | 2,200 compounds, 67% hits | inhibition, % at 4 µM; in the data active means inhibition above about 23%
HNF4 counter: active in HNF4 split-luciferase counter-screen for ABHD5-PLIN5 inhibitors; 2,200 compounds, 77% hits; AID 651674; shares compounds with ABHD5-PLIN5 inh; HNF4 dimerization, luminescence, biochemical; inhibition, % at 4 µM;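 active means mean inhibition across replicate wells exceeding the computed hit threshold, cut at about 13% in these data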;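 further: light from luciferase halves that rejoin when HNF4 fusion proteins dimerize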
Large screens that a line does not name were inactive (follow-up assays come after a bar, where shown). Most compounds without a hit are left out; they make up all but 1.2% or so of the library.

Cc1cc(C(F)(F)F)nc(SCC(=O)Nc2c(C)n(C)n(-c3ccccc3)c2=O)n1	none (no result: TLR4 MyD88 comp)
CC(C)(C)C(=O)Nc1ccc(C(=O)COC(=O)C2=COCCO2)cc1	none (no result: TLR4 MyD88 comp)
Cn1cnnc1Sc1ccc(/C=C/C(=O)c2ccc(O)cc2)cc1[N+](=O)[O-]	ABHD5-PLIN5 inh 64 | ABHD5-PLIN5 conf 87 | HNF4 counter 87
COc1cc(/C=C/C(=O)O)ccc1OS(=O)(=O)c1ccc(C)cc1	none
COc1cc(/C=C(/C(=O)c2cccs2)c2nc3ccccc3[nH]2)cc(OC)c1O	ABHD5-PLIN5 inh 60 | ABHD5-PLIN5 conf 88 | HNF4 counter 88
Cc1ccc(S(=O)(=O)N2CCC[C@H]2C(=O)Nc2ccc(F)cc2C)cc1	none (no result: TLR4 MyD88 comp)
COc1ccccc1CNC(=O)c1cc(S(=O)(=O)N2CCCCC2)c[nH]1	none (no result: TLR4 MyD88 comp)
COC(=O)COc1ccc(C2Nc3c(Cl)ccc(C(=O)O)c3C3C=CCC32)cc1 (stereo not drawn)	ABHD5-PLIN5 inh 23 | ABHD5-PLIN5 conf inactive | HNF4 counter 28
O=C(c1ccco1)N1CCc2[nH]nc(-c3ccccc3)c2C1	none (no result: TLR4 MyD88 comp)
CCOc1ccc(C(C)NC(=O)c2cccc(F)c2)cc1 (stereo not drawn)	none
O=C(/C(=C/c1ccc(Cl)cc1)c1nc2ccccc2[nH]1)c1ccccc1	ABHD5-PLIN5 inh 28 | ABHD5-PLIN5 conf 100 | HNF4 counter 94
NC(=S)N=Nc1c(O)n(Cc2ccc(F)cc2)c2ccccc12	none
O=C(C1CCN(S(=O)(=O)c2ccc(Cl)cc2)CC1)N1CCC1	ABHD5-PLIN5 inh 52 (no result: TLR4 MyD88 comp) | ABHD5-PLIN5 conf inactive | HNF4 counter inactive
Cc1c(C(=O)N2CCN(C/C=C/c3ccccc3)CC2)oc2c(F)cccc12	none (no result: TLR4 MyD88 comp)
CN(C)CCC1(C2=CCCC2)CC/C(=C/c2ccc(Cl)cc2)C1=O (stereo not drawn)	ABHD5-PLIN5 inh 32 (no result: TLR4 MyD88 comp) | ABHD5-PLIN5 conf 39 | HNF4 counter 21
Cc1ncc(CN2CCCC(C(=O)Nc3ccc(-c4ccco4)cc3)C2)cn1 (stereo not drawn)	none (no result: TLR4 MyD88 comp)
CCN(CC)S(=O)(=O)c1ccc(N2CCc3ccccc3C2)nc1	ABHD5-PLIN5 inh 44 (no result: TLR4 MyD88 comp) | ABHD5-PLIN5 conf 61 | HNF4 counter 72
CCCN(CCC)CC(O)Cn1cc(/C=C/C(=O)c2ccccc2)c2ccccc21 (stereo not drawn)	none
CCCn1cnc2scc(-c3ccc(C)c(C)c3)c2c1=O	none (no result: TLR4 MyD88 comp)
CCN1CCN(Cc2ccc(NC(=O)c3cc(NC(=O)c4cc(C)on4)cc(OC)c3)cc2C(F)(F)F)CC1	none (no result: TLR4 MyD88 comp)
O=S(=O)(c1cccs1)N1CCN(CC(O)COC2CCCc3ccccc32)CC1 (stereo not drawn)	none
NS(=O)(=O)c1cc2c(cc1Cl)NC(c1ccccc1OCC(=O)O)NS2(=O)=O (stereo not drawn)	none (no result: TLR4 MyD88 comp)
O=C(Oc1ccc2ccc(=O)oc2c1)C1CCCCC1	none
CN(C)c1ccc(/C=C/c2nc3ccccc3c(=O)[nH]2)cc1	none (no result: TLR4 MyD88 comp)
Oc1ccccc1C1CC(c2cccs2)=NC(c2cccc(Br)c2)N1 (stereo not drawn)	ABHD5-PLIN5 inh 45 | ABHD5-PLIN5 conf 23 | HNF4 counter 49
Cc1[nH]nc(-c2ccc(O)cc2O)c1Oc1ccccc1	ABHD5-PLIN5 inh 24 | ABHD5-PLIN5 conf inactive | HNF4 counter 36
CCCOc1c(Br)cc(C(=O)OCc2cc(=O)n3ccsc3n2)cc1OC	none (no result: TLR4 MyD88 comp)
O=C(OCc1ccc(F)cc1)c1ccc2c(c1)-c1ccccc1C2=O	none
COCCCNc1ccn2nc(-c3ccc(OCc4ccccc4)cc3)cc2n1	none (no result: TLR9-MyD88 inh, TLR4 MyD88 comp)
Cc1cccc(Cn2cc(/C=C/[N+](=O)[O-])c3ccccc32)c1	ABHD5-PLIN5 inh 25 | ABHD5-PLIN5 conf 91 | HNF4 counter 86
C[C@@H]1CN([C@H](C)CO)S(=O)(=O)c2ccc(C#CCN(C)C)cc2O[C@@H]1CN(C)Cc1ccccc1F	none (no result: TLR4 MyD88 comp)
O=[N+]([O-])c1cccc(-c2nc(-c3cccs3)c(-c3cccs3)[nH]2)c1	none
COC(=O)c1ccc(Cn2cc(/C=C\[N+](=O)[O-])c3ccccc32)o1	ABHD5-PLIN5 inh 43 (no result: TLR4 MyD88 comp) | ABHD5-PLIN5 conf 88 | HNF4 counter 46
CSc1cccc(N2CC(C(=O)N(Cc3nnc(-c4ccccc4Cl)o3)C3CC3)CC2=O)c1 (stereo not drawn)	none (no result: TLR4 MyD88 comp)
OCC1OC(Nc2ccccc2C=NO)C(O)C1O (stereo not drawn)	none (no result: TLR4 MyD88 comp)
CC[C@]1(C(=O)OC)[C@H]2C(=O)N(Cc3ccccc3)C(=O)[C@H]2[C@H]2CN=C(SC)N21	none (no result: TLR4 MyD88 comp)
CC(C)N(C(C)C)S(=O)(=O)c1ccc(N2CCc3ccccc3C2)nc1	ABHD5-PLIN5 inh 39 (no result: TLR4 MyD88 comp) | ABHD5-PLIN5 conf 30 | HNF4 counter 26
C=C1CCc2c([nH]c3ccc(OCC(C)C)cc23)C1=O	ABHD5-PLIN5 inh 42 (no result: TLR4 MyD88 comp) | ABHD5-PLIN5 conf 90 | HNF4 counter 73
CCCCCc1nnc(NC(=O)c2cccc(S(=O)(=O)N3CCOCC3)c2)s1	none (no result: TLR4 MyD88 comp)
CCCSc1nc(NCc2ccco2)c2c3c(sc2n1)COC(C)(C)C3	ABHD5-PLIN5 inh 28 | ABHD5-PLIN5 conf inactive | HNF4 counter inactive
CNC(=S)N(CCc1c(C)[nH]c2ccc(C)cc12)Cc1ccco1	ABHD5-PLIN5 inh 31 | ABHD5-PLIN5 conf inactive | HNF4 counter inactive
Cc1cccc2cc3c(nc12)SC(=NCC1CCCO1)N(Cc1ccco1)C3 (stereo not drawn)	ABHD5-PLIN5 inh 26 | ABHD5-PLIN5 conf 43 | HNF4 counter 77
Cc1ccc(S(=O)(=O)N[C@@H](Cc2ccccc2)C(=O)CCl)cc1	ABHD5-PLIN5 inh 53 | ABHD5-PLIN5 conf 93 | HNF4 counter 90
O=C(CC(=O)c1ccccc1)Nc1cccnc1Cl	ABHD5-PLIN5 inh 27 | ABHD5-PLIN5 conf inactive | HNF4 counter 18
CC(=O)N1N=C(c2ccc(C)cc2)OC1c1cccnc1 (stereo not drawn)	none
Cc1ccsc1CNC(=O)C1(C)CCN1C(=O)C(C)C (stereo not drawn)	none (no result: TLR9-MyD88 inh, TLR4 MyD88 comp)
CCN(CC)c1ccc2cc(-c3nnc(-c4ccccc4)o3)c(=O)oc2c1	none
Cn1c(NC(=O)C[n+]2cc(-c3ccc(Cl)c(Cl)c3)n3c2CCC3)cc(=O)n(C)c1=O	none
O=C(COC(=O)CSc1ccc(F)cc1)NC1CCCCCC1	none (no result: TLR4 MyD88 comp)
O=c1[nH]cnc(O)c1C1C=CC=CC=C1	ABHD5-PLIN5 inh 50 (no result: TLR4 MyD88 comp) | ABHD5-PLIN5 conf 32 | HNF4 counter 49
C=C1C(=O)C23C(O)C1CCC2C12COC3(O)C(O)C1C(C)(C)CCC2O (stereo not drawn)	ABHD5-PLIN5 inh 96 (no result: TLR9-MyD88 inh, TLR4 MyD88 comp) | ABHD5-PLIN5 conf 88 | HNF4 counter 106
Cc1ccc(/C=C/C(=O)N2CCN(S(=O)(=O)c3ccc(C)c(C)c3)CC2)o1	ABHD5-PLIN5 inh 44 | ABHD5-PLIN5 conf 43 | HNF4 counter 62
CCN(CC)c1ccc2c(Cl)cc(=O)oc2c1	none (no result: ABHD5-PLIN5 inh, TLR9-MyD88 inh, NOD2-RIPK2 inh)
NC1=NC(=O)/C(=C\c2cc([N+](=O)[O-])ccc2Cl)S1	ABHD5-PLIN5 inh 25 | ABHD5-PLIN5 conf 24 | HNF4 counter 19
